Laboratory results reported in PubChem BioAssay AID889 (National Center for Advancing Translational Sciences (NCATS), 2007).
Hit rate of the full screen: of about 75,000 compounds, about 15 (0.02%) were called active. Inconclusive results (about 3%) are left out. The sample holds actives, similar compounds and a random draw of the others, so the mix is not that of the screen. The call rests on the fitted dose curve; in most records, active means well fitted inhibition curve with a large enough effect in the main read-out, with a control signal flat (not every such curve was filed as active); inconclusive means small, poorly fitted or top-dose-only effect, or a change in a side signal; inactive means flat fitted curve, though single readings scatter.

biological target: Caspase-7 (Homo sapiens) (UniProt P55210); assay: qHTS Assay for Allosteric/Competitive Inhibitors of Caspase-7; settings: recombinant caspase-7, Ac-DEVD-AFC fluorescence rate; series mostly up to 57.5 µM; further: % of control where 0% means no effect
Sequence (P55210 24-198 limits assumed): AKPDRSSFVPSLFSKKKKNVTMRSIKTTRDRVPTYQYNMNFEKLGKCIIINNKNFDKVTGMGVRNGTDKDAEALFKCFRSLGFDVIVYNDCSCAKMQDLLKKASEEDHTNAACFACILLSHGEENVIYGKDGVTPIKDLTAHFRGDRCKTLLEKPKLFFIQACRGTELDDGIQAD
Sequence (P55210 207-303 limits assumed): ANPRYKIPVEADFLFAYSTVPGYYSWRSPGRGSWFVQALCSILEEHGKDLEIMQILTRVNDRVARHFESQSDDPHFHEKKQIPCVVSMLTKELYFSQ
Description: NIH Molecular Libraries Screening Centers Network [MLSCN]
NIH Chemical Genomics Center [NCGC]
PI Name: Dr. James Wells,
Dr. Enrique Perez-Paya, Dr.Janice Williams, Dr. Dennis Wolan, a person
The caspases (Cysteine Aspartyl Protease) comprise a related family of 14 dimeric proteases that are critical mediators of apoptosis (programmed cell death) and inflammation. The caspases represent an important class of drug targets for stroke, ischemia, cancer and inflammatory diseases. […] One goal of this project was to identify compounds that act as allosteric inhibitors via stabilizing the procaspase form of the enzyme. Previous work in Well's laboratory has shown that such allosteric inhibitors can be identified and these act by binding at the dimer interface of enzyme (Hardy, Lam et al., 2004).
The biochemical assay was configured using purified caspase 7 at a high enzyme concentration to promote formation of the homodimers and thus facilitate the identification of allosteric inhibitors. The overall goal was to identify reversible inhibitors with better drug-like properties than the currently available set of aspartyl-containing peptidomimetics that covalently bind the active site. Caspase 7 was assayed using the profluorescent substrate Ac-DEVD-AFC. After initiation of the assay with substrate the plates were rapidly read using an automated robotic system (Kalypsys, Inc.) to maintain consistent timing. A kinetic mode of detection was used where the initial rate was collected (estimated final product formation was ~10%). Compounds were screened as a concentration-titration series that ranged from 57 uM to 0.7 nM. Below is the protocol used for caspase 7.
NCGC Assay Protocol Summary:
Caspase 7 was prepared in buffer (50 mM HEPES pH 7.5, 50 mM KCl, 200 mM NaCl, 10 mM DTT, 0.1% CHAPS) at a concentration of 66.6 nM and 3 uL was dispensed to all wells using black solid Kalypsys 1536-well plates. 20 nL of DMSO containing compounds was added using a pin-tool (Kalypsys Inc.) to columns 5-48. Then 20 nL of DMSO solution from a control plate was added to columns 1-4. Controls were: Column 1, 16 point titration with each concentration in duplicate (1:1 dilutions in DMSO; final starting concentration was 57 uM) of the caspase 7 inhibitor Ac-DEVD-CHO (Alexis Biochemicals); Column 2, a 16 point titration with each concentration in duplicate of the free AFC fluorophore prepared in DMSO (Alexis Biochemicals), final starting was 40 uM; Column 3 neutral (DMSO only) control; Column 4: DMSO alone, to serve as a negative control (no substrate was added). Then 1 uL of 20 uM the substrate Ac-DEVD-AFC (Alexis Biochemicals) prepared in the same buffer was dispensed to all wells except columns 2 and 4 and the plates were immediately transferred (< 1 min) to the Viewlux. The plates were then exposed using 405 nm excitation/520 nm emission filters for 4 sec and read at 20 sec intervals for 3 min. Final enzyme concentration was 50 nM and the final substrate concentration was 5 uM.
Concentration-response curves were fitted to the data calculated from slope of the linear regression of fluorescent intensity versus time (the rate). The concentration-effect curves were then classified based on curve quality (r2), response magnitude and degree of measured activity. […] Inconclusive compounds had appreciable concentration-dependent effects on both the measured rate and the interpolated basal fluorescence intensity at the start of the reaction but where the basal fluorescent intensity was marginal (e.g. < 10-fold). Inconclusive compounds also encompass highly fluorescent compounds (>100-fold increases in fluorescent intensities values relative to controls) where artificial concentration-dependent decreases in the rate occurred at high compound concentrations due to fluorescent interferences.
Keywords: Caspase 7, proteases, profluorescent, MLSMR, MLSCN, NIH Roadmap, qHTS, NCGC

Structure (SMILES) | activity change, negative = inhibition
Cc1cc(C)cc(N(CC(=O)Nc2c(C)n(C)n(-c3ccccc3)c2=O)S(C)(=O)=O)c1 | inactive
COC(=O)c1ccc(N(CC(=O)NC2CCCC2)C(=O)CNC(=O)c2ccco2)cc1 | inactive
CCN(CC)C(=O)CSc1nnc(-c2ccc(S(=O)(=O)NCc3ccccc3Cl)cc2)o1 | inactive
Fc1ccc(-c2nnc3sc(-c4ccc5c(c4)OCO5)nn23)cc1 | inactive
COc1ccc(NS(=O)(=O)c2ccc(NC(=O)C(C)(C(F)(F)F)C(F)(F)F)cc2)nn1 | inactive
CCOC(=O)N1CCN(C(=O)CSc2nnc(-c3c[nH]c4ccccc34)n2CCOC)CC1 | inactive
O=C(Cc1cccs1)N1CCCC(c2nc(-c3ccc(S(=O)(=O)N4CCCC4)cc3)no2)C1 (stereo unspecified) | inactive
CCOC(=O)c1[nH]c2c(c1C)C(=O)CC(c1ccc(N(C)C)cc1)C2 (stereo unspecified) | inactive
CC(C)C(N)C(=O)OCCOCn1cnc2c(=O)[nH]c(N)nc21 (stereo unspecified) | inactive
COc1ccc(Cn2c(=O)sc3ccccc32)cc1OC | inactive
C=CCn1c(COc2ccccc2F)nnc1SCC(=O)N1CC(=O)Nc2ccccc21 | inactive
O=c1c(O)c(-c2ccc(O)cc2)oc2ccccc12 | inactive
CCOC(=O)c1[nH]cnc1C(=O)NC1CCCCC1 | inactive
COc1ccc2c3c1OC1CC(O)C=C[C@@]31CCN(C)C2 (stereo partly specified) | inactive
CC1CCCCN1CCCNC(=O)c1ccc(-n2c(=O)c(=O)[nH]c3ccccc32)cc1 (stereo unspecified) | inactive
Cn1c(=S)c2[nH]c(SCCCc3ccccc3)nc2n(C)c1=O | 0.0837% [at 11.5 µM] (inactive)
O=NO | inactive
CS(=O)(=O)c1ccc2nc(NC(=O)C3CCCCC3)sc2c1 | inactive
CC1CSc2nnc(CCc3ccccc3)n21 (stereo unspecified) | inactive
Cc1ccc(S(=O)(=O)NC(C)C(=O)Nc2ccccc2C(=O)N2CCCC2)cc1 (stereo unspecified) | inactive
CCC1=C(OC(=O)N(CC)CC)N2C(=O)OC(=NCC3CC3)[C@]2(C)[C@H]2C1=CC[C@H]1C(=O)N(CC(=O)OC)C(=O)[C@H]12 | inactive
COC(=O)CC1C(C)(C)C(OC(C)=O)C2CC3=C4CC(=O)OC(c5ccoc5)[C@]4(C)CCC3[C@@]1(C)C2=O (stereo partly specified) | inactive
Cc1ccccc1CN1CCN(CC(=O)NCc2ccccn2)C1=O | inactive
COc1cc(OC)c(C(=O)Nc2ccc(N(C)C)cc2)cc1OC | inactive
COc1ccc(C(=O)CSc2nccc(=O)[nH]2)cc1 | inactive
CC(=O)N1CCC2(CCCN(c3ncccn3)C2)CC1 | inactive

Structure (SMILES) | activity change, negative = inhibition
CC(C)NS(=O)(=O)c1ccc(OCC(=O)Nc2ccc3c(c2)OCCO3)cc1 | inactive
Cc1onc(-c2ccccc2Cl)c1C(=O)NCCn1ccc2ccccc21 | inactive
CCC1Oc2ccc(Cl)cc2N(CC(=O)O)C1=O (stereo unspecified) | inactive
BrC1C(Br)C(Br)C(Br)C(Br)C1Br (stereo unspecified) | inactive
NC(=O)C1CCN(C(=O)c2ccc(C(F)(F)F)cc2)CC1 | inactive
CCOc1ccc(NS(=O)(=O)c2ccc(OCC(=O)NCCCOC)cc2)cc1 | inactive
CCOC(=O)N1CCC(O)(c2cc(C)c(C)cc2C)CC1 | inactive
C[N+](C)(C)CCNC(=O)c1c(O)c2c([nH]c1=O)CCCC2 | inactive
CC(C)(CSc1nncn1/N=C/c1ccco1)NS(=O)(=O)c1ccc(Cl)cc1 | inactive
CC12CN3CC(C)(CN(C1)C3c1ccc(Cl)cc1Cl)C2=O (stereo unspecified) | inactive
Cn1c2c(c(=O)n(C)c1=O)C(c1ccc(O)cc1)Nc1ccccc1O2 (stereo unspecified) | inactive
CN(C)CCc1c[nH]c2ccc(Cn3cncn3)cc12 | inactive
CCOC(=O)Cc1csc(NC(=O)CN(C)S(=O)(=O)c2ccc3c(c2)CCC(=O)N3)n1 | inactive
Cc1ccccc1NC(=O)c1cc(S(=O)(=O)N2CCOCC2)cs1 | inactive
Cc1ccc(S(=O)(=O)C2(S(=O)(=O)c3ccc(C)cc3)CCCC2)cc1 | inactive
Cc1cc(C(=O)COC(=O)c2cccs2)c(C)n1-c1c(C)n(C)n(-c2ccccc2)c1=O | inactive
COc1cccc(Cn2c(=O)c(C)nc3cnc(Oc4ccccc4)nc32)c1 | inactive
CC1O[C@@H](Oc2c(-c3ccc(O)c(O)c3)oc3cc(O)cc(O)c3c2=O)C(O)C(O)C1O (stereo partly specified) | inactive
CCCN1C(=O)C(NS(=O)(=O)c2ccc(N)cc2)(C(F)(F)F)C(C(=O)OC)=C1C (stereo unspecified) | inactive
CC(=O)OC1CCC2(O)CC1(C)CCC1C2CC1(C)C (stereo unspecified) | inactive
Oc1cc(O)c2c(c1)OC(c1ccc(O)c(O)c1)C(O)C2 (stereo unspecified) | inactive
CCOc1ccc(Cn2c(SCCCCC#N)nc3c2c(=O)n(C)c(=O)n3C)cc1OCC | inactive
O=C1NS(=O)(=O)c2ccccc21 | inactive
CC1CCCC(NC(=O)CN2CCN(Cc3ccc(Cl)cc3)C2=O)C1C (stereo unspecified) | inactive
CCCn1c(SCC(=O)Nc2cccc(C(=O)OCC)c2)nnc1-c1ccoc1C | inactive
